PubChem BioAssay (Tox21)
Activity calls are given as the source filed them. The call rests on the fitted dose curve; in most records, active means well fitted curve in the direction sought with a large enough effect in the repeat runs; inconclusive means weak or mixed curves; inactive means flat fitted curve, though single readings scatter.

assay: qHTS assay to test for compound auto fluorescence at 535 nm (green) in HEK293 cells (AID 720680); conditions: green autofluorescence 485/535 nm; series mostly up to 91.3 µM
Excerpt: U.S. Tox21 Program National Center for Advancing Translational Sciences [NCATS] NIH Chemical Genomics Center [NCGC] U.S. Environmental Protection Agency [EPA] National Institutes of Environmental Health Sciences [NIEHS] National Toxicology Program [NTP] U.S. Food and Drug Administration [FDA] Tox21 Assay Overview: Compound auto fluorescence often interferes with screening of the compound library against various biological targets and signaling pathways. Some of these compounds may have fluorophoric properties. Such properties may interfere with the assay outputs resulting in false positives and/or negatives. To decrease such complications and ensure the compound activities are relevant in terms of biological response, the Tox21 10K compound library was screened for auto fluorescence. From the fluorophores used as reporter signals in our screening assays, the auto fluorescence equivalencies of compounds against three fluorophores have been evaluated: Triamterene, Fluorescein and Rose Bengal sodium for blue, green and red fluorescence, respectively. The fluorescence intensities were measured using Excitation/Emission wavelengths at 405/460nm, 485/535nm and 540/590nm for blue, green and red labels, respectively. This assay includes the green fluorescence data.
Tox21 Assay Protocol Summary: 2,000 HEK293 cells in 5 uL of culture medium containing 10% dialyzed FBS per well were dispensed into black wall/clear bottom 1536-well plates using a Multidrop Combi Dispenser (Thermo Scientific). The assay plates were incubated for 4-5 hr at 37C to allow cell attachment to the well bottom, followed by the transfer of 23 nL compound or DMSO vehicle by a pintool work station (Kalypsys, San Diego, CA). After the assay plates were incubated overnight at 37C and 5% CO2, fluorescence intensities in the assay plates were measured by an Envision (PerkinElmer, Shelton, CT) plate reader using three labels for measuring blue, green and red fluorescence at […] 460, 535 and 590nm respectively.
On the % scale 0 is the no-effect control and ±100 the full control effect.

SMILES	outcome	fluorescence, % of fluorescein
CC(C)[C@H]1CC[C@@H](C)CC1=O	inactive	
CCCCc1ccc2c(n1)[C@@H](c1ccc(OC)cc1C[C@H](C)C(=O)O)[C@H](C(=O)O)[C@H]2c1ccc2c(c1)OCO2	inactive	
O=C(CO)[C@@H](O)[C@H](O)[C@@H](O)CO	inactive	
CN(C)[C@@H]1C(=O)C(C(=O)NCN2CCCC2)=C(O)[C@@]2(O)C(=O)C3=C(O)c4c(O)cccc4[C@@](C)(O)C3C[C@@H]12 (stereo not given in full)	inactive	
Cc1ccc(C(=O)c2ccc(CC(=O)O)n2C)cc1		-0.0701% [at 18.6 µM] (inactive)
CO[C@@]1(NC(=O)CSC[C@@H](N)C(=O)O)C(=O)N2C(C(=O)O)=C(CSc3nnnn3C)CS[C@@H]21	inactive	
O=S(=O)(O)c1cccc2c(S(=O)(=O)O)cccc12	inactive	
Cc1ncc(COP(=O)(O)O)c(C=O)c1O	inactive	
CN1C(C)(C)CC(O)CC1(C)C	inactive	
[Ca+2]	inactive	
C[C@H]1C[C@H]2[C@@H]3CCC4=CC(=O)C=C[C@]4(C)[C@H]3C(=O)C[C@]2(C)[C@@]1(O)C(=O)CO	inactive	
CCOc1ccccc1OCC	inactive	
CC1=NN(c2cc(S(=O)(=O)O)ccc2Cl)C(=O)C1N=Nc1ccccc1 (stereo not given)	inactive	
CC[N+](C)(CC)CCOC(=O)C1c2ccccc2Oc2ccccc21	inactive	
O=S(=O)(O)c1cc(O)c(O)c(S(=O)(=O)O)c1	inactive	
CCCCCCC1CCC(=O)O1 (stereo not given)	inactive	
O=C(O)CNC(=O)c1ccc(CO)o1	inactive	
Nc1ccncc1N	inactive	
FB(F)F	inactive	
CCCCCCCCCCCCSC	inactive	

SMILES	outcome	fluorescence, % of fluorescein
CCOC(=O)c1ccccc1	inactive	
C[C@H]1[C@H](NC(=O)/C(=N/OC(C)(C)C(=O)O)c2csc(N)n2)C(=O)N1S(=O)(=O)O (stereo in doubt)		0.0034% [at 18.6 µM] (inactive)
NS(=O)(=O)Cc1noc2ccccc12	inactive	
CCCCCCCC1CCCC1=O (stereo not given)	inactive	
Nc1ccn([C@@H]2O[C@H](CO)[C@@H](O)C2O)c(=O)n1 (stereo not given in full)	inactive	
c1ccc(CCc2ccccc2)cc1	inactive	
CCCCOCCOC(=O)COc1cc(Cl)c(Cl)cc1Cl	inactive	
CCC(C(=O)NC(=O)NC(C)=O)c1ccccc1 (stereo not given)	inactive	
CC(=O)NC(=O)c1ccccc1O	inactive	
O=S(=O)(O)c1cccc2ccccc12	inactive	
CC/C=C\CCOC(C)OCC (stereo not given)	inactive	
O=C(c1ccccc1)C1(O)CCCCC1	inactive	
C=CC(C)(CCC=C(C)C)OC(=O)CC (stereo not given)	inactive	
CCOc1ccc2nc(S(N)(=O)=O)sc2c1	inactive	
Nc1ccn([C@@H]2O[C@H](CO)[C@@H](O)C2(F)F)c(=O)n1	inactive	
N[C@@H](CCC(=O)O)C(=O)O	inactive	
CCCCN(CCC(=O)OCC)C(C)=O	inactive	
CC(C)COC(=O)c1ccc(N)cc1	inactive	
NC(N)=NCCN1CCCCCCC1		-0.017% [at 18.6 µM] (inactive)
Cc1c(N)c(=O)n(-c2ccccc2)n1C		-0.0771% [at 18.6 µM] (inactive)
